# In ChEMBL document CHEMBL3988442, “University of Dundee, Small-Polar-MMV Screening Library” (2021):
# Hit rate of the full screen: of about 48,000 compounds, about 13,000 (27%) showed an effect of 50% or more. The list shows a part of the results.
# System: Wolbachia pipientis
# Experiment: Anti-Wolbachia Cell-Based Screen
# Format: functional
# Parameters: scale not given: in the data most compounds retested in dose-response had high values
# Conditions: 5 µM
row,Structure (SMILES),Percent Effect [%]
1,COc1cccc2c1OCC(CNC(=O)CN(C)C1CCCC1)C2 (stereo unspecified),-4.207
2,Cn1nc(C2CCCN2)c2c(C(=O)NC3CC3)cc(C3CC3)nc21 (stereo unspecified),135.7
3,Cc1csc(C2CCCN(C(=O)c3cnc[nH]3)C2)n1 (stereo unspecified),-6.546
4,COc1cc2nc(NCc3cc(C)on3)nc(N)c2cc1OC,-8.416
5,Cc1ccc(OCc2cccc(C(=O)N(C)CCC#N)c2)cn1,10.32
6,OC1CCCOC12CCN(CCCOc1ccccc1F)CC2 (stereo unspecified),114.2
7,CC(O)(CN1CCC(O)CC1)c1cccc(C(F)(F)F)c1 (stereo unspecified),104.1
8,COc1ccccc1OC1CN(C(=O)Cc2c(C)nc3ccccn23)C1,-17.73
9,O=C(c1cnco1)N1C[C@@H]2CC[C@H](Oc3ccccc3F)[C@@H]2C1,-11.33
10,CC(C)Oc1cccc(CC(=O)N(CC(N)=O)C2CCCC2)c1,-6.842
11,NC(=O)c1cccc(CCNC(=O)N2CCCC2)c1,-5.891
12,OC(COCc1ccccc1)CSc1nnc(C2CC2)n1C1CC1 (stereo unspecified),6.526
13,CC(CCc1ccc(O)cc1)NC1CCN(S(C)(=O)=O)CC1 (stereo unspecified),7.002
14,CC(=O)N1CCN(CCNS(=O)(=O)c2c(F)cccc2F)CC1,115.2
15,CN(C)c1ccc(NC(=O)N2CCCC2c2ccsc2)cn1 (stereo unspecified),11.58
16,CCOCc1cccc(NCc2c[nH]nc2-c2cccnc2)c1,-7.599
17,O=C(c1ccccn1)N1C[C@@H]2CC[C@H](C1)N(C(=O)CCC1CCCC1)C2,-23.02
18,O=C(NCCNC(=O)C1Cc2cc(F)ccc2O1)C1CCCCC1 (stereo unspecified),14.96

row,Structure (SMILES),Percent Effect [%]
1,CSCCc1c(-c2ccccc2)ncn1CCNc1cccnc1,-1.445
2,Nc1nc(CCC(=O)N2C[C@@H](CN3CCCC3)C[C@H](CO)C2)n[nH]1,-12.43
3,CCC(CNC(=O)c1ccc(=O)[nH]n1)N1CCc2ccccc2C1 (stereo unspecified),-13.41
4,Cc1cc2nc(C(C)C)cc(NCCNc3ncccc3C)n2n1,112.1
5,Cc1nc(C(=O)N2CCCCC2c2ccc(CN(C)C)cc2)c(C)o1 (stereo unspecified),-1.477
6,COc1c(Cl)cc(C(=O)NCc2n[nH]c(C)n2)cc1Cl,1.914
7,CNc1nc(N2CCN(C)C(CCO)C2)nc2c1CCC2 (stereo unspecified),-12.86
8,CN(Cc1ncc[nH]1)c1nc(-c2ccccn2)nc2c1CCNCC2,-0.01551
9,CCc1nc(CNc2nc3c(s2)c(C)nn3C)cs1,-39.2
10,Cc1cc(C)nc(Nc2cccc(C3CCCN(C(C)C)C3)n2)n1 (stereo unspecified),76.23
11,COc1cc(CC2CC(C(N)=O)=NO2)cc2c1OCO2 (stereo unspecified),107.2
12,CCS(=O)(=O)CC(=O)Nc1cccc2c1CN(CC(C)C)C2,-13.69
13,Cc1ccc(S(=O)(=O)N2CCOc3ccccc32)cc1C(=O)O,-0.06219
14,COc1cccc2ccc(CN3CCN(c4cccnc4)CC3)nc12,1.116
15,O=C(O)C(F)(F)F.O=C1CC[C@]2(CC[C@@H](NCc3ccoc3)CC2)N1,-19.54
16,CC(=O)N1CCCN(Cc2ccon2)c2ccccc21,1.908
17,Cc1nc(NC2CCN(C(=O)C3CC3)CC2)c2cnn(C)c2n1,200.9
18,Cc1ccc(C(=O)N2CCCCC2c2[nH]ncc2S(C)(=O)=O)cn1 (stereo unspecified),107.9
